Screens (PubChem BioAssay)
The list is not random: actives were taken first. Their share in the collection is about 21%.
Gal4-VP16 FLuc: counter-screen for ROR gamma inhibitors: Gal4-VP16 reporter. 3.5% of 310,000 active. Potency, µM (top dose mostly 53.6 µM), without a hit: at the top dose activity, negative = inhibition, usual class: inhibitors. Drosophila S2 Gal4-VP16 UAS-luciferase, luminescence, 20 h;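 also: Gal4-VP16 expression switched on by copper sulfate through the metallothionein promoter; potency is read from the fitted curve at half-maximal effect; nearly all actives have a fitted effect of over 50% in size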
DT40 TDP1 no CPT: qHTS for Inhibitors of human tyrosyl-DNA phosphodiesterase 1 (TDP1): qHTS in cells in absence of CPT; DT40 Tdp1-/- hTDP1 cells, no CPT, ATP luminescence, 48 h; Potency, µM (titrated, usually from 46.2 µM), for the others: at the top dose activity change, negative = growth inhibition, actives largely listed as inhibitors; 15% of 420,000 active; AID 686978, 2013; also: potency is read from the fitted curve at half-maximal effect; nearly all actives have a fitted effect of over 55% in size
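Camptothecin absent (DMSO only). Human TDP1-complemented DT40 knockout cells, 400 cells/well, 37 °C for minimum 48 hr; ATP measured via CellTiter-Glo, 30 min dark incubation, luminescence.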
ELG1 DNA repair: blocks ELG1-dependent DNA repair in HEK293T cells; Potency, µM (highest dose often 46.1 µM), inactives show at the top dose activity change, negative = inhibition, actives largely listed as inhibitors; HEK293T ELG1-luciferase reporter, luminescence, 16 h; DNA damage induced by 5-fluorouridine; 2.3% of 330,000 active; also: potency is read from the fitted curve at half-maximal effect; nearly all actives have a fitted effect of over 55% in size
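Luminescence from the luciferase reporter, measured 30 min after ONE-Glo reagent at room temperature, was the read-out. Beforehand, 2,000 cells per well were exposed for 16 hr at 37 °C to 5-fluorouridine together with compound or vehicle.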
RORg inh: ROR gamma (mouse) transcription inhibition; P51450; Drosophila S2 Gal4-RORgamma UAS-luciferase reporter, 20 h; Potency, µM (highest dose often 53.6 µM), for inactives: top-dose activity change, negative = inhibition, usual class: inhibitors; 5.4% of 310,000 active; also: potency is read from the fitted curve at half-maximal effect; nearly all actives have a fitted effect of over 60% in size
Target sequence (P51450 whole entry, looked up, the tested form may be a part): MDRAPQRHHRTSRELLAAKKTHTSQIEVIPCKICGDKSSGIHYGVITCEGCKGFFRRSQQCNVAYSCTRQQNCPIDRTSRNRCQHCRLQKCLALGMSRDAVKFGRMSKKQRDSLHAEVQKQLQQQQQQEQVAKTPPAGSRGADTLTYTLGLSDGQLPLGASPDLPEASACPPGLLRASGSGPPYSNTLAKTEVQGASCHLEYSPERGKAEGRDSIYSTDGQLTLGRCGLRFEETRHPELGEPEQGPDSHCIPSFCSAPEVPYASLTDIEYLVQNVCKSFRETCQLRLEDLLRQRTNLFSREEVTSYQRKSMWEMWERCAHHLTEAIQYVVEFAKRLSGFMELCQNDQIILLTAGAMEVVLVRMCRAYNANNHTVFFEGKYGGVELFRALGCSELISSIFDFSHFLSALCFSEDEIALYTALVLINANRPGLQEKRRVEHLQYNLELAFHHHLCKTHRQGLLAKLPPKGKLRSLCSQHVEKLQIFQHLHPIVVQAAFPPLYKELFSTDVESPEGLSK
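Stable Schneider cell line, Gal4 DNA-binding domain fused to ROR gamma, UAS-luciferase. Cmpd 1 hr RT → CuSO4 700 uM final → 20 hr RT → luciferase reagent 10 min → luminescence.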
IL-1B inflam inh: inhibitors of inflammasome signaling (IL-1 beta secretion); THP-1 LPS/ATP IL-1B secretion, AlphaLISA, 16 h; hits give low values; activity change, % at 57.5 µM; 4.7% of 360,000 active; AID 743279; in the data active = activity change below about -50%; inconclusive = mostly about -30% to -49%
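THP-1 cells pretreated 1 hr with compounds (up to 57.5 uM final), then stimulated with LPS (250 ng/mL final) plus ATP (1.25 mM final); secreted IL-1B measured by AlphaLISA after 16 hr, decreased signal indicating inhibition.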
TDP1 cell CPT: growth inhibition of DT40 Tdp1-/-;hTDP1 cells with camptothecin (screen for TDP1 inhibitors). chicken DT40 Tdp1-/-;hTDP1 cells + 20 nM CPT, ATP luminescence, 48 h. Potency, µM (top dose mostly 46.2 µM), for the others: at the highest dose activity change, negative = growth inhibition, hits mostly inhibitors. 12% of 420,000 active; also: potency is read from the fitted curve at half-maximal effect; nearly all actives have a fitted effect of over 55% in size
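Chicken DT40 Tdp1-/- cells complemented with human TDP1, 400 cells/well, exposed to compounds plus 20 nM camptothecin for at least 48 h at 37 C; viability read as ATP content by CellTiter-Glo luminescence.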
Starred values were filed as active, the others as inactive; u = inconclusive; x = not tested or not shown; [ ] = dose if it differs, or a comment. Unless noted, calls follow the shape of the dose curve; as a rule, active = well fitted curve in the direction sought with a large enough effect; inconclusive = small, poorly fitted or top-dose-only effect, or another doubt; inactive = no such curve, though single readings can be large; an effect the other way counts as inactive or inconclusive. % is scaled to controls: 0 for no effect and ±100 for the full control effect.

SMILES	Gal4-VP16 FLuc	DT40 TDP1 no CPT	ELG1 DNA repair	RORg inh	IL-1B inflam inh	TDP1 cell CPT
COc1ccc(-c2cc(C(F)(F)F)nc(SCC(=O)N(C)Cc3cnn(C)c3C)n2)cc1OC	2%	16µM*	u	-8%	-4	16µM*
Cc1nc2ccccc2c2oc(C(=O)N3CCC(N4CCCCC4)CC3)cc12	-3%	u	-1%	-33%	u	u
O=C(Nc1ccc2c(c1)OCO2)C1CCCN(S(=O)(=O)c2cccs2)C1 (stereo unspecified)	-1%	u	-30%	39%	-10	16µM*
COc1nc(-c2ccc(Cl)cc2Cl)nc2ccccc12	20%	u	8%	40%	19	u
Cc1c(C(=O)N2CCCCC2)c(S(=O)(=O)N2CCN(c3ccccc3F)CC2)c(C)n1C	-4%	11%	-17%	7%	0	-11%
Cn1c(=O)c2cc(NC(=O)Cc3cccc4ccccc34)ccc2n1-c1ccccc1	x	21µM*	x	x	30	16µM*
Cc1ccn2c(NC3CCCC3)c(-c3ccsc3)nc2c1	1%	-25%	u	11µM*	27	u
O=C(Nc1nnc([C@@H]2C[C@H](O)[C@@H](CO)O2)s1)Nc1cccc2c1CCCC2	x	-13%	x	x	15	-6%
CC(C)C[C@H](NC(=O)[C@H](CCCCN)NC(=O)[C@H](CCCNC(=N)N)NC(=O)[C@H](C)NC(=O)[C@H](CO)NC(=O)[C@H](CCCCN)NC(=O)[C@H](CCCNC(=N)N)NC(=O)[C@H](C)NC(=O)CNC(=O)[C@@H](NC(=O)[C@H](Cc1ccccc1)NC(=O)CNC(=O)CNC(=O)[C@@H](N)Cc1ccccc1)[C@@H](C)O)C(=O)N[C@@H](C)C(=O)N[C@@H](CC(N)=O)C(=O)N[C@@H](CCC(N)=O)C(=O)O	-7%	x	x	15%	x	x
COc1ccccc1NS(=O)(=O)c1cccc(NC(=O)c2[nH]c(C)c(C(C)=O)c2C)c1	-2%	16µM*	-14%	15%	-2	u
COc1ccc(C2CC(=O)c3cc(-c4nc(-c5cccc(Cl)c5)cs4)c(=O)[nH]c3C2)cc1 (stereo unspecified)	x	0%	x	x	x	3%
O=C(CCCOc1ccc(Cl)cc1Cl)N/N=C/c1ccccc1	u	u	9%	-17%	-21	u
O=S(=O)(c1cc(F)ccc1F)N1CCN2CCCC2C1 (stereo unspecified)	-1%	8%	5%	6%	0	21%
CCCCCCSc1ccc([C@H]2N[C@@](Cc3ccccc3)(C(=O)OC)[C@H]3C(=O)N(C)C(=O)[C@@H]23)cc1OC	x	u	u	x	32	u
COc1cc2cc(CN(Cc3cccs3)C(=S)Nc3ccc(C)cc3)c(=O)[nH]c2cc1OC	u	16µM*	5.2µM*	-1%	-9	26µM*
CC1C(=O)N(Cc2cn(CCC3OCCO3)nn2)CCS(=O)(=O)N1Cc1ccc(-c2ccncc2)cc1 (stereo unspecified)	x	-1%	x	x	19	-8%
CCc1ccc2[nH]c(=O)c(CN(CCN3CCOCC3)C(=O)Nc3ccccc3F)cc2c1	19%	u	u	36%	-10	u
c1ccc2c(c1)nnn2CNc1nccs1	-2%	-33%	12%	-19%	10	9.2µM*
COC(=O)C1=C(C)N(C)C(C)=C(C(=O)OC)C1c1ccc(Cl)cc1	14%	u	u	-25%	2	-24%
COc1ccc(C(=O)NNC2=C(C(=O)C(F)(F)F)CCC2)cc1	u	1.3µM*	u	14µM*	131	0.73µM*
CCC(NC(=O)c1ccccc1NC(=O)c1ccc(OC)cc1)C(=O)N1CCCC1 (stereo unspecified)	-10%	0%	u	16%	-14	-30%
Nc1nc(CSc2nc3ccccc3s2)nc(N2CCCCC2)n1	13µM*	-21%	-11%	6.3µM*	-23	2%
CCOCCCNC(=O)Cn1cnc2c(cnn2-c2ccc(C)c(C)c2)c1=O	x	u	4%	x	29	u
C[C@@H]1O[C@H]2C3=C(C(=O)[C@H]4O[C@@H]4[C@H]3O)[C@@H]1[C@@H]1[C@@H](C)OC=C3[C@H](O)[C@H]4O[C@@H]4/C(=N\OCc4ccccc4)[C@]312	2%[10 µM]	x	x	-28%[10 µM]	x	x
CC(=O)N1c2ccc(S(=O)(=O)N3CCC(C(=O)Nc4ccc(F)cc4)CC3)cc2CC1C (stereo unspecified)	u	13µM*	u	u	-15	18µM*
SMILES	Gal4-VP16 FLuc	DT40 TDP1 no CPT	ELG1 DNA repair	RORg inh	IL-1B inflam inh	TDP1 cell CPT
CCc1cccc(OCC(=O)Nc2ccccc2N2CCCC2)c1	x	u	12%	x	-7	u
Cc1nn(Cc2ccccc2Cl)c(C)c1NC(=O)c1nc2ncccn2n1	-3%	13µM*	-1%	-12%	9	13µM*
CC(=NOC(=O)c1ccc(I)cc1)c1nccs1	x	-29%	x	x	0	-14%
Cc1ccc(-n2nc(-c3ccccc3)c3cnc4cc5c(cc4c32)OCO5)cc1C	x	-20%	x	x	x	-10%
CC1=C(C(=O)N2CCCCC2)C(c2cccc(Cl)c2)n2c(nc3ccccc32)N1 (stereo unspecified)	x	u	x	x	x	16µM*
O=C(Nc1nc(=O)c2ccccc2s1)c1ccccc1	6.3µM*	u	u	7.1µM*	25	u
Cn1c(N=NC(=O)c2ccccc2)c(O)c2ccccc21	u	23µM*	u	8.9µM*	-11	u
COc1ccc(OC)c(-c2cc(C3CCN(c4ncccc4[N+](=O)[O-])CC3)[nH]n2)c1	-19%	u	u	u	u	u
Cc1nc2ccccc2c2oc(C(=O)Nc3ccc4c(c3)OCCO4)cc12	10%	15µM*	21µM*	2%	0	15µM*
COc1ccc(C(=O)Nc2cc(S(=O)(=O)c3ccc(Cl)cc3)c(O)c(C)c2C)cc1	x	u	x	x	x	-29%
CCCCN(CCCC)C(=O)CSc1nnc(-c2cc(OC)c(OC)c(OC)c2)o1	12%[0.365 µM]	14µM*	10µM*	-5%	-54*	18µM*
O=C(c1ccc2c(=O)n3c(nc2c1)CCCCC3)N1CCCCC1	-1%	9%	u	2%	47	-29%
C=CCC1(CC=C)CCCN1C(=O)c1cc(COc2ccc(F)c(F)c2)on1	u	u	u	9%	-8	18µM*
O=C(CSc1nnc(-c2cccnc2)n1Cc1ccco1)Nc1nc(-c2ccc(F)cc2)cs1	3%	u	21µM*	u	-13	u
COc1ccc(C2CCCN2C(=S)Nc2ccc(C)cc2Cl)cc1OC (stereo unspecified)	0%	16µM*	u	u	-20	u
O=C(CSc1nnc(COc2ccc(Cl)cc2)o1)N1c2ccccc2CCc2ccccc21	-4%	15µM*	-20%	u	u	u
O=C(Nc1ccc(CN2CCOCC2)cc1)c1ccc(Cl)cc1Cl	2%	-11%	u	-13%	0	-26%
